Tests used:
Assay in all cases: PBM binding z-score (relative to random genomic background probes); higher = stronger binding; sequences stand for … in GC…GCGATTGACAGCGTAGAATGAAGG
[1] = test system: FXR:RXRa (NR concentration 270 nM, RXRa partner concentration 90 nM)
Outline: (§1)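 Regression normalization was applied to scanned fluorescence from custom Agilent 4×180K protein-binding microarrays. Before scanning, arrays were incubated 1 h with ligand-free nuclear receptor dimers, and binding was detected with antibodies against each partner (one per run). Binding z-scores use the random background probes as reference.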

[2] = test system: LXRa:RXRa (NR concentration 270 nM, RXRa partner concentration 90 nM)
Outline: as §1

[3] = test system: LXRa homodimer (NR concentration 270 nM)
Outline: as §1

[4] = test system: LXRb:RXRa (NR concentration 270 nM, RXRa partner concentration 90 nM)
Outline: as §1

[5] = test system: LXRb homodimer (NR concentration 270 nM)
Outline: as §1

[6] = test system: PPARa:RXRa (NR concentration 270 nM, RXRa partner concentration 90 nM)
Outline: as §1

[7] = test system: PPARg:RXRa (NR concentration 180 nM, RXRa partner concentration 90 nM)
Outline: as §1

[8] = test system: PPARg:RXRa 270nM:90nM, anti-RXR (NR concentration 270 nM, RXRa partner concentration 90 nM)
Outline: as §1

[9] = test system: PPARg:RXRa 30nM:10nM, anti-RXR (NR concentration 30 nM, RXRa partner concentration 10 nM)
Outline: as §1

[10] = test system: PPARg:RXRa 90nM:30nM, anti-RXR (NR concentration 90 nM, RXRa partner concentration 30 nM)
Outline: as §1

[11] = test system: PPARg:RXRa DBDmut IVT, anti-RXR (DBD mutation: RXRa K156A/R161A, NR concentration 270 nM, RXRa partner concentration 90 nM)
Outline: as §1

[12] = test system: PPARg:RXRa IVT, anti-PPARg (NR concentration 270 nM, RXRa partner concentration 90 nM)
Outline: as §1

[13] = test system: PPARg DBDmut:RXRa IVT, anti-PPARg (DBD mutation: PPARg1 K132A/R137A, NR concentration 270 nM, RXRa partner concentration 90 nM)
Outline: as §1

[14] = test system: PPARg DBDmut IVT, anti-PPARg (DBD mutation: PPARg1 K132A/R137A, NR concentration 270 nM)
Outline: as §1

[15] = test system: PPARg homodimer (NR concentration 180 nM)
Outline: as §1

[16] = test system: PXR:RXRa (NR concentration 270 nM, RXRa partner concentration 90 nM)
Outline: as §1

[17] = test system: PXR homodimer (NR concentration 270 nM)
Outline: as §1

[18] = test system: RARa:RXR (NR concentration 270 nM, RXRa partner concentration 90 nM)
Outline: as §1

[19] = test system: RARa homodimer (NR concentration 270 nM)
Outline: as §1

[20] = test system: RARb:RXRa (NR concentration 270 nM, RXRa partner concentration 90 nM)
Outline: as §1

Sequence	PBM binding z-score [1]	PBM binding z-score [2]	PBM binding z-score [3]	PBM binding z-score [4]	PBM binding z-score [5]	PBM binding z-score [6]	PBM binding z-score [7]	PBM binding z-score [8]	PBM binding z-score [9]	PBM binding z-score [10]	PBM binding z-score [11]	PBM binding z-score [12]	PBM binding z-score [13]	PBM binding z-score [14]	PBM binding z-score [15]	PBM binding z-score [16]	PBM binding z-score [17]	PBM binding z-score [18]	PBM binding z-score [19]	PBM binding z-score [20]
CCAACTGGGCCATCAGGTCATTGATATCAACGTT	1.54	0.836	0.987	1.56	-0.441	2.73	2.9	3.63	1.38	3.04	5.15	4.92	-0.74	0.0786	1.32	1.59	0.906	1.67	0.182	2.05
CAAACTAGGTCAAGAGGTCAAAGACCGCTTCCCG	7	6.25	5.13	5.46	1.47	6.65	10.1	8.53	7.38	8.62	8.33	8.34	1.4	0.266	5.54	5.94	1.78	7.58	1.89	5.61
CCTCGGAGGATAGAAGGTCAGAGCTGTCCGCTTT	1	1.57	0.218	1.21	-0.745	1.83	-0.0434	1.26	-0.528	0.571	0.306	0.12	-1.89	-1.62	1.56	1.38	-0.0463	1.82	0.234	2.29
TTACCAAGGTGAAAGGTCGTTTATGCACGCCTTG	3.55	3.3	0.773	3.33	0.0475	5.2	8.69	7.73	6.93	8.46	2.69	4.38	1.05	0.279	1.68	3.9	0.719	5.53	0.296	2.75
CCTACAGGGCCAAAAAGGTCATTGATGCCGATAA	4.22	4.32	2.83	4.2	0.284	4.61	1.51	2.74	0.52	1.49	-0.0995	0.938	-1.38	-1.06	2.94	5.28	4.66	5.28	1.42	4.26
CCTACTGGGCCATAAAGGTCATTGATGCCGATAA	3.55	4.42	3.57	4.21	0.574	4.79	4.32	4.68	2.1	4.45	3.2	4.78	-0.0892	0.0735	1.94	4.87	2.7	4.9	0.376	3.89
GGAACGAGGGCATTCGAGTTGATACCATGGCGAT	0.529	1.7	-0.438	0.458	-0.357	1.44	1.06	0.855	-0.156	0.405	3.16	2.33	1.32	-0.701	0.6	4.1	1.75	2.07	-0.391	1.93
GATACAGGGTCAGATAGAGGCCAGAGTATGGAAA	4.95	3.16	0.138	3.03	0.456	4.58	3.32	3.11	1.18	2.09	1	2.53	1.35	0.368	2.7	3.26	0.844	4.13	0.243	3.97
ATATGTAGGTTAAATCCGGGTCATTCAGGCTATG	2.83	5.17	3.32	3.47	1.09	4.96	5.84	5.44	2.91	4.84	7.28	7.3	2.58	2.7	2.38	4.32	1.9	4.3	0.415	2.51
AGAATGAGGGCACGCTGAGTTGATAGCAGAGTAG	1.27	1.11	-0.448	0.487	-0.735	2.7	2.69	2.62	0.921	1.87	5.59	4.73	1.66	0.551	0.535	1.48	0.452	1.18	-0.371	2.62
CCTAGTTGGTCAGGAGGTCATACACCGGATATGA	3.81	3.61	2.79	3.13	0.702	3.89	2.72	3.82	1.58	2.89	1.25	3.03	0.324	0.888	3.21	3.99	1.57	4.19	1.23	3.33
CATACAGGGTCAGCTAGGCCAGATTAGGGACGGC	4.11	2.99	-0.059	2.4	0.391	4.38	3.11	2.96	0.713	1.62	1.11	1.98	0.335	-0.106	1.45	2.26	-0.138	3.04	0.588	3.91
GCTGCTAGGTCAACTGGTGGTCAGCTAAAGCTCG	4.15	3.04	-0.00351	1.99	-0.442	3.55	2.75	3.48	0.603	2.25	4.77	4.33	-0.118	-0.735	2.55	1.61	-0.644	3.34	-0.0343	4.23
TCTTGTAGATTAATAGAGGTTAAGAAAGTGCGCT	1.31	4.17	2.85	2.28	0.623	2.07	0.283	2.2	3.11	2.59	2.32	0.996	0.986	0.929	1.23	3.4	0.795	2.2	0.565	1.21
TCTACTTGGTCAAAGGTCACACACTCGAAATGCG	6.58	5.85	4.37	5.9	2.26	6.72	11.9	9.98	10.5	11	3.83	6.58	2.43	3.34	4.9	6.09	1.84	7.73	4.11	5.29

Source: the supplement of paper PMC6555819
